# From PubChem BioAssay
# System: PRMT1 (protein arginine N-methyltransferase 1)
# Assay: PRMT1 binders on small-molecule microarrays, primary screen, biochemical, small-molecule microarray, 635 nm fluorescence (AID 1088);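 note: binding of Prmt1 protein to compounds spotted on small-molecule microarray slides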
# Conditions: small-molecule microarray binding, higher = more signal
row,SMILES,composite z-score
1,C=CCC(OC(C)=O)[C@@H]1[C@@H](N(Cc2ccc(-c3ccccc3)cc2)C(=O)c2ccc(-c3ccccc3)cc2)c2cc(OCCCO)ccc2N1C(=O)c1ccc2ccccc2c1 (some centres undefined),0.636
2,CCOC(=O)C[C@H]1[C@H](OC(=O)c2cc3ccccc3oc2=O)[C@@H](NC(=O)c2ccc3ccccc3n2)c2cc(OCCCO)ccc2N1C(=O)Cc1ccc(OC)cc1,1.45
3,Cc1ccc(S[C@]2(C(=O)NCC(F)(F)F)CC(=O)N(Cc3cc(C(F)(F)F)cc(C(F)(F)F)c3)[C@@H]2c2ccc(CO)cc2)cc1,1.31
4,COC(=O)[C@@]1(Cc2ccc(OC)cc2)[C@H]2c3cc(C(=O)N4CCCC4)n(CCc4c[nH]c5ccc(O)cc45)c3C[C@H]2CN1C(=O)c1ccccc1,0.66
5,NC(=O)[C@@]1(Cc2ccccc2)COC(c2ccc(OCCCO)cc2)=N1,-0.57
6,COCCOC(=O)N1C(=O)[C@@]2(c3cc(C#CCCO)ccc31)[C@H](C(=O)Nc1nc3ccccc3s1)[C@H]1C(=O)O[C@H](c3ccccc3)[C@H](c3ccccc3)N1[C@@H]2c1ccc(O)cc1,1.54
7,COc1ccc([Si](C)(C)[C@@H]2[C@@H](CCO)O[C@]3(C(=O)N(Cc4ccccc4)c4ccc(N5CCOC5=O)cc43)[C@H]2C)cc1,1.51
8,C=C(/C(=C/C[C@H](OC(C)=O)c1ccc(CO)o1)c1cnc2ccccc2c1)C(C)C,1.54
9,COC(=O)[C@@]1(Cc2ccccc2)[C@H]2c3cc(C(=O)N4CCCC4)n(CCc4ccccn4)c3C[C@H]2CN1C(=O)c1ccccc1,0.123
10,COCC(=C=CC[C@H](O)c1ccc(OCCO)cc1)CCO,1.18
11,CCOC(=O)C1=C[C@@H](C(C)(C)C)N(S(=O)(=O)c2ccc(C)cc2)[C@H]1c1cccc2ccccc12,0.735
12,C=CC[C@@]1(C(=O)NCCCOC)N=C(c2ccc(OCCCO)cc2)O[C@@H]1c1ccccc1,1.24
13,[N-]=[N+]=Nc1ccccc1C[C@]1(C(=O)NCCN2CCOCC2)COC(c2ccc(OCCCO)cc2)=N1,1.29
14,Cc1ccc(F)cc1S(=O)(=O)N[C@@H]1CCN(Cc2ccc(Br)cc2)C1,-0.268
15,OCCCC1=CC(c2ccc(CN3CCCC3)cc2)N(Cc2cc3c(cc2Br)OCO3)CC1 (centres undefined),0.233
16,COC(=O)C1=CC(CCCO)=CC(c2ccc(CN3CCCC3)cc2)N(Cc2cccc(OC(F)(F)F)c2)C=C1C(=O)OC (centres undefined),1.44
17,CC(CO)N1C(=O)[C@@H]2[C@H]3C(=O)OCC=C[C@H]3OC23C=CCN(Cn2nnc4ccccc42)C(=O)[C@@H]13 (some centres undefined),-0.533
18,CC(C)NC(=O)[C@@]1(c2ccc([N+](=O)[O-])cc2)CC(=O)N(C2CCCCC2)[C@@H]1c1ccc(CO)cc1,1.54
19,O=C1CS(=O)(=O)C(c2cccc([N+](=O)[O-])c2)N1c1ccccc1 (centres undefined),-0.0065
20,NC(=O)NCC#Cc1ccc2c(c1)[C@]1(C(=O)N2)[C@H](c2ccccc2OCCO)N2[C@H](c3ccccc3)[C@H](c3ccccc3)OC(=O)[C@H]2[C@@H]1C(=O)NC[C@H](O)c1ccccc1,0.415
21,CCCC[C@@H](O)C1=C(COc2ccccc2)C[C@H]2C(=O)N(Cc3ccccc3)C(=O)[C@H]2[C@H]1CO,0.287
22,COC(=O)[C@@]1(Cc2ccc(F)cc2)[C@H]2c3cc(C(=O)N(C)C)n(Cc4ccc(OC(F)(F)F)cc4)c3C[C@H]2CN1C(=O)c1ccccc1,-1.21
23,COCCOC(=O)N1C(=O)[C@@]2(c3cc(C#CC4=CCCCC4)ccc31)[C@H](c1ccccc1OCCO)N1[C@H](c3ccccc3)[C@H](c3ccccc3)OC(=O)[C@H]1[C@@H]2C(=O)N1CCN(c2ncccn2)CC1,1.57
24,O=C1OCCC=C[C@H]2OC34C=CCN(c5ccc6ccccc6c5)C(=O)[C@H]3N(CCCO)C(=O)[C@@H]4C12 (some centres undefined),-1.63
25,CCCC=C(CCC)[C@@H](NS(=O)(=O)CC12CCC(CC1=O)C2(C)C)c1ccc(C(=O)OC)cc1 (some centres undefined),0.788
26,CC(C)[Si](C#C[Si](C(C)C)(C(C)C)C(C)C)(O[C@H](c1ccccc1)c1cn(Cc2ccccc2)nn1)C(C)C,1.26
27,C[N+](C)(C)CCCC[C@@H]1NC(=O)[C@@H]2C[C@H](C(=O)NCCCCCCN)[C@H](c3cccc(OCCO)c3)N2C1=O,1.45
28,COC(=O)[C@@H]1N=C(c2ccc(OCCCO)cc2)O[C@@H]1C,1.28
29,Cc1ccc(N2C(=O)c3ccccc3[C@@H](C(=O)NCCCN(C)C)[C@@H]2c2ccc(CO)cc2)nc1,0.0027
